Inconclusive results are not listed. Active and inactive are the calls of the source. The call rests on the fitted dose curve; in most records, active means well fitted curve in the direction sought with a large enough effect in the signal ratio; inconclusive means small, poorly fitted or top-dose-only effect, or effect the other way, or a change in a side signal; inactive means no such curve, though single readings can be large or run the other way; the % refers to the signal ratio.

The assay can be described thus: Validation of Assay for Modulators of Lamin A Splicing (AID 1459).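 Further: cells exposed to compound for two days before reading; ratio rise marks activators and ratio drop marks inhibitors.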 The conditions noted are these: Lamin A splicing dual RFP/GFP fluorescence reporter; series mostly up to 9.22 µM. An excerpt:
Hutchinson-Gilford Progeria Syndrome (HGPS) is a pediatric premature aging disease caused by a spontaneous mutation in the lamin A/C (LMNA) gene. The mutation activates a cryptic splice site in the LMNA pre-mRNA which results in production of a pre-lamin A protein that cannot be processed properly. The mutant protein accumulates in the nucleus and negatively affects numerous cellular functions. Correction of the splicing defect in HGPS patient cells using a targeted oligonucleotide (exo11) leads to reversal of the cellular disease phenotypes. To identify small molecule modulators of aberrant LMNA splicing, a homogenous assay was constructed in HeLa cells that used a GFP containing minigene to report on correction of aberrant splicing in lamin A and a RFP (DsRed2) to report on cell viability, uniformity and nonspecific effects on the assay signal. This assay was adapted to laser-scanning microplate cytometry (Acumen, TTP Labtech) where miniaturization of the assay to a 1,536-well plate format was possible.
Bowen, W. P.; Wylie, P. G. Application of Laser-Scanning Fluorescence Microplate Cytometry in High Content Screening. Assay Drug Dev Technol 2006;4:209-221.
Scaffidi P, Misteli T. Reversal of the cellular phenotype in the premature aging disease Hutchinson-Gilford progeria syndrome. Nat. Med. 2005;11:440-445.
NCGC Assay Protocol Summary:
Reagents/Controls: Stable clones expressing DsRed2 and lamin A-EGFP were generated by Cell and Molecular Technologies in S3 HeLa cells.
HeLa cells were prepared for the assay when they were 70-90% confluent. The cells were counted and resuspended in Opti-MEM I (no phenol red; Gibco), 2% FBS, 1% penicillin/ streptomycin (Gibco) at concentration of 120 cells/uL concentration. The suspension was passed through a Falcon basket filter with pore size 40um (Beckton Dickson).
Control titrations: column […] 1536-well plate contained a sixteen point titration (1:2 dilutions) in duplicate of ancitabine (Sigma: A8598) beginning at 40 uM final concentration. Column 2 contained a sixteen point titration (1:2 dilutions) of cycloheximide beginning at 1.4 mM final concentration. Column 3 contained ancitabine at 40 uM and column 4 contained was the vehicle control (0.5% DMSO final concentration).
5 uL of HeLa cells were plated in Aurora LoBase black clear bottom (cyclic-olefin polymer) 1536-well plates at a final density of 600 cells/well. Controls and library compounds were added with a 1536-well pin array using the Kalypsys pin-tool. The plates were then incubated for 48 hrs in a cell-culture incubator (37 °C; 5% CO2, 98% humidity). Following incubation the plates were read on the Acumen Explorer using the 488 nm laser. Data was collected on objects between 10 and 100 um in size. Cell objects were defined by a 15 um width x 10 um depth filter. The ratio of the total object intensity in PMT1 (500-530 nm emission; GFP) over PMT3 (575-640 nm emission; RFP) was calculated for analysis.
Keywords: NIH Roadmap, MLSCN, MLI, MLSMR, qHTS, NCGC, lamin A, Progeria, RNA splicing.
For `Oc1ccc2c3c1O[C@H]1c4[nH]c5c(c4C[C@@]4(O)[C@@H](C2)N(CC2CC2)CC[C@]314)C[C@@]1(O)[C@H]2Cc3ccc(O)c4c3[C@@]1(CCN2CC1CC1)[C@H]5O4`, the outcome was inactive. With `Cc1nccc2c1[nH]c1ccccc12`, the call was inactive. For `CCCN(CCC)[C@@H]1CCc2ccc(O)cc2C1`, the result was inactive. With `C[C@@H](N)Cc1cnc[nH]1`, the compound was called inactive. The result for `NC(CCP(=O)(O)O)C(=O)O` (stereo not given) reads “inactive”. For `O=C(O)CC[N+](=O)[O-]`, the compound was classed as inactive. Regarding `O=C(O)Cc1cnc[nH]1`, the compound was called inactive. The result for `CC(C)Oc1cccnc1N(C)C1CCN(Cc2ccccc2)CC1` reads “inactive”; that for `C[C@]12CCC3C(CC[C@H]4C[C@H](O)CC[C@]34C)C1CC[C@@H]2C(=O)CO` (stereo not given in full), “inactive”.

As to `CCCN1CCO[C@@H]2c3cc(O)ccc3OC[C@H]21`, the result was inactive. Consider `C[N+]1(C)C2CCC1CC(OC(=O)C(CO)c1ccccc1)C2` (stereo not given), for which the call was inactive. As for `C[C@@H]1O[C@H](C[N+](C)(C)C)C[C@H]1O`, the call was inactive. For `CNCCc1c[nH]c2ccc(O)cc12`, the compound was classed as inactive. The result for `NC(=O)CN1CC(O)CC1=O` (stereo not given) reads “inactive”; that for `CN1C2CCC1CC(OC(=O)c1cc(Cl)cc(Cl)c1)C2` (stereo not given), “inactive”. The result for `C#CCOC(=O)C1=CCCN(C)C1` reads “inactive”; that for `CCCCc1ccc(C(=O)O)nc1`, “inactive”. The result for `Clc1cnc(Oc2ccc(Oc3ncc(Cl)cc3Cl)cc2)c(Cl)c1` reads “inactive”; that for `C[C@]12N[C@H](Cc3ccccc31)c1ccccc12`, “inactive”; that for `S=C(NC1CCCCC1)N1CCC(c2cnc[nH]2)CC1`, “inactive”.

On to `COc1cc(C(O)CN)ccc1O` (stereo not given), for which the result was inactive. For the compound `c1ccc2sc(C3(N4CCCCC4)CCCCC3)cc2c1`, the compound was called inactive. With `O=C1CCCN1CC#CCN1CCCC1`, the outcome was inactive.

As for `CC[C@@H]1C(=O)OC[C@@H]1Cc1cncn1C`, the compound was classed as inactive.

As for `CC(C)NC(C)Cc1ccc(I)cc1` (stereo not given), the compound was called inactive. As for `O=C(O)[C@@H]1CCN1`, the call was inactive. The result for `Cn1cnc(CCN)c1` reads “inactive”; that for `NCCc1c[nH]c2ccc(O)cc12`, “inactive”. As to `NC(CP(=O)(O)O)C(=O)O` (stereo not given), the result was inactive. For `CC1=NN=C(c2ccc(N)cc2)c2cc3c(cc2C1)OCO3`, the compound was called inactive.

With `C=CCN1CC[C@]23CCCCC2[C@H]1Cc1ccc(O)cc13` (stereo not given in full), the call was inactive. `NC1CCc2cc(O)c(O)cc2C1` (stereo not given): the compound was classed as inactive. For `NCc1cc(=O)[nH]o1`, the compound was called inactive. As to `CCCN1CCC[C@H](c2cccc(O)c2)C1`, the compound was called inactive. Turning to `CS(=N)(=O)CC[C@H](N)C(=O)O` (stereo not given in full), the call was inactive. On to `NC(=NCCC[C@H](N)C(=O)O)N[N+](=O)[O-]`, for which the result was inactive.

`O=C(Cc1ccc(Cl)c(Cl)c1)N1CCCCC1CN1CCCC1` (stereo not given): the result was inactive. Turning to `CC(=O)NCCc1c[nH]c2ccccc12`, the result was inactive.

Consider `C[N+](C)(C)CC(=O)O`, for which the result was inactive. Consider `CCCN(CCC)C1CCc2ccc(O)cc2C1` (stereo not given), for which the outcome was inactive.

These data come from PubChem BioAssay (NCATS).
